Screening results as filed in PubChem BioAssay.
A selection: hits, their analogues and other compounds. The true share with any hit is near 21%.
Pf growth 48h: inhibits P. falciparum growth in the first generation, 48 h. P. falciparum luciferase growth in erythrocytes, 48 h. Potency, µM (highest dose often 28.7 µM), for the others: at the top dose activity change, negative = inhibition, actives largely listed as inhibitors. hit rate 5.9% among 310,000; also: potency is read from the fitted curve at half-maximal effect; % is scaled to controls: 0 for no effect and ±100 for the full control effect
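Read-out is firefly luciferase luminescence from an integrated reporter in P. falciparum, so falling signal marks reduced parasite growth. Infected erythrocytes were at 2% hematocrit and 0.1% parasitemia (final) in Albumax-supplemented RPMI 1640.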
Shiga inhibitor: blocks Shiga toxin action in Vero cells; Vero cells, Shiga toxin protein synthesis inhibition reporter; AID 2315; inhibition, % at 38.7 µM; hit rate 9.2% among 290,000; in the data active = inhibition mostly above about 28%, no sharp cut-off; inactive = mostly below about 43%; also: 0% is about no effect
Pf growth 96h: inhibits malaria parasite growth, 96 h; hit rate 6.9% among 320,000; Potency, µM (highest dose often 28.7 µM), for inactives: at the highest dose activity change, negative = inhibition, actives largely listed as inhibitors; P. falciparum luciferase reporter growth, 96 h; AID 504834; also: potency is read from the fitted curve at half-maximal effect; % is scaled to controls: 0 for no effect and ±100 for the full control effect
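Parasite growth measured via integrated firefly luciferase reporter in P. falciparum. Infected erythrocytes at 2% hematocrit, 0.05% parasitemia final were treated 96 hours at 37 C under 5% CO2, and luminescence was read.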
Cycloheximide cs: counter-screen hit for Shiga toxin inhibitors, cycloheximide | cell reporter, cycloheximide protein synthesis inhibition counterscreen | hit rate 12% among 300,000 | max response, %; in the data active = max response mostly above about 13%, no sharp cut-off; inactive = mostly below about 14%; also: read at 38.3 µM for the half of the compounds with a filed dose; 0% is about no effect
HCMV antiviral: human cytomegalovirus inhibition; HFF cells, HCMV-luciferase reporter, 72 h; stronger effect = lower value; activity change, negative = inhibition, % at 57.5 µM; hit rate 4.5% among 410,000; AID 1259415; in the data active = activity change below about -60%; inconclusive = no clear call, values can overlap the other calls; inactive = above about -39%; also: % is scaled to controls: 0 for no effect and ±100 for the full control effect
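Compounds were evaluated in HFFs infected with an HCMV luciferase reporter virus (MOI 1 PFU/cell). Luciferase in lysates collected 72 h post infection served as the replication measure.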
HCV inh: blocks hepatitis C virus | Huh7.5.1 HCVcc-Cre infection, luciferase reporter, 44 h | Potency, µM (series often up to 41.8 µM), inactives show at the top dose activity change, negative = inhibition, usual class: inhibitors | hit rate 3.4% among 340,000; also: potency is read from the fitted curve at half-maximal effect; % is scaled to controls: 0 for no effect and ±100 for the full control effect
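HCVcc-Cre virus at an moi near 0.5 was added right after compound to cells cultured 4 h from seeding (1,000 cells/well). Luciferase activity was determined 44 h later, 15 min after substrate addition at RT.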
* hit, by the source's call; ? = inconclusive; . = no result given; + = active, no number; [ ] = another dose, or the depositor's remark. Unless noted, calls follow the shape of the dose curve; as a rule, active = well fitted inhibition curve with a large enough effect; inconclusive = small, poorly fitted or top-dose-only effect, or another doubt; inactive = no such curve, though single readings can be large or run the other way.

SMILES	Pf growth 48h	Shiga inhibitor	Pf growth 96h	Cycloheximide cs	HCMV antiviral	HCV inh
O=C(NC(=S)Nc1ccc(N2CCOCC2)c(Cl)c1)c1sc2ccccc2c1Cl	-7.7%	4.2	?	4.0	?	16.5%
CCOC(=O)C1(Cc2cccc(F)c2)CCN(Cc2ccon2)CC1	9.8%	-8.7	?	-0.5	-37.9	7.1%
COc1ccc(C2=CC(=O)OC(C)(c3ccccc3)O2)cc1 (stereo not drawn)	11.7µM*	24.2	95.7%	1.9	9.4	-18.2%
O=C(NC(=S)Nc1ccc(-c2ccc(CO)o2)cc1)c1cccs1	143.7%	66.7*	19.2%	46.1*	.	-10.1%
Cc1cccc(C)c1OCc1cc(C(=O)N(Cc2c(C)nn(C)c2C)C2CC2)no1	-24.2%	1.6	-5.3%	-1.6	0.0	10µM*
CCOC(=O)N1CCN(C(=O)c2ccccc2NC(=O)c2ccc(C(C)(C)C)cc2)CC1	10.4µM*	-3.4	?	-2.0	?	22.1%
Cc1[nH]c2ccc3ncccc3c2c1C	8.8%	-25.4	?	14.6*	-2.6	11.2µM*
CCN(CC)CCOc1ccc2c(c1)C(=O)c1cc(OCCN(CC)CC)ccc1-2	4.26µM*	.	6.01µM*	.	?	.
CCOC(=O)C1=C(C)NC(C)=C(C(=O)OCC)C1C(=O)OCC(=O)NCc1ccco1	.	.	.	.	5.9	?
CCOc1ccc(-n2c(=O)c3c(C)c(C)sc3n(CC(=O)N(CC)Cc3ccccc3)c2=O)cc1	.	.	.	.	5.3	.
CCCOc1ccc(-c2c(=O)n(O)c3ccccc3[n+]2[O-])cc1	31.3%	.	0.0%	29.5*	82.8	3.9%
CN(C)c1ccc(-c2ccc([C@H]3[C@@H]4C=CCC[C@@]4(C)C(=O)N3Cc3ccccc3)c(F)c2)cc1	9.28µM*	-3.8	?	12.0	15.8	-46.5%
COc1cc(NC(=O)CN2CCN(CC(=O)Nc3ccc(F)cc3)CC2)cc(OC)c1	.	.	.	.	-23.1	.
Cc1ccnc(NC(=O)c2cccc(S(=O)(=O)NCc3ccccc3)c2)c1	?	.	9.1%	.	-5.9	-13.2%
CCN(C(=O)COC(=O)c1cccn1C)C1CCS(=O)(=O)C1 (stereo not drawn)	0.3%	-1.2	29.2%	-1.5	-19.4	16.3%
O=C(Cc1ccccc1)c1ccccc1C(=O)N1CCCCC1	.	21.6	8.3%	2.2	13.8	3.16µM*
O=C(CSc1nc(=O)[nH]c2c1CCCC2)Nc1ccc(Cl)c(Cl)c1	.	.	.	.	-33.8	.
C/C(Cn1nc([N+](=O)[O-])cc1C)=N\NC(=O)COc1ccccc1[N+](=O)[O-]	33.6%	+	47.0%	24.9*	0.0	0.5%
CC(C)c1nc(CNC(=O)c2cc(COc3c(F)cccc3F)on2)cs1	10.4%	-3.4	-21.6%	0.7	27.9	9.6%
CNC(=O)C1CCC(Cn2c(=O)c3sccc3n(CC(=O)Nc3ccccc3)c2=O)CC1 (stereo not drawn)	.	.	.	.	3.2	.
Cc1cccc2nc(-c3ccco3)c(Nc3ccc4c(c3)OCO4)n12	?	24.3	?	30.7*	0.0	17.6%
Cc1ccc(Nc2cc(C)nc3ncnn23)c(C)c1	-9.6%	.	1.47µM*	-1.0	92.5	7.7%
CC1CC(=O)N(c2ccc(NCCc3ccccc3)c([N+](=O)[O-])c2)C1=O (stereo not drawn)	18.7%	67.8*	17.9%	30.7*	-8.6	-20.7%
Cc1ccc(C(=O)Nc2cc3ccccc3oc2=O)cc1	14.4%	32.5	10.9%	29.3*	-66.9*	-15.6%
COc1ccc(/C=C/C(=O)Nc2nc3n(n2)C(c2ccc(F)cc2)C=C(c2ccccc2)N3)cc1 (stereo not drawn)	.	.	.	.	-20.2	.
SMILES	Pf growth 48h	Shiga inhibitor	Pf growth 96h	Cycloheximide cs	HCMV antiviral	HCV inh
O=c1cc(-c2ccc(O)c(O)c2)oc2cc(O[C@@H]3O[C@H](CO)[C@@H](O)[C@H](O)[C@H]3O)cc(O)c12	.	11.5	.	9.6	.	-31.6%
Cc1ccccc1NC(=O)C(NC1CCCCC1)C(C)C (stereo not drawn)	8.7%	-4.4	?	1.3	41.9	-4.9%
O=c1cc(Cl)[nH]c(=O)n1CCNc1ncc(C(F)(F)F)cc1Cl	17.5%	93.8*	36.1%	35.5*	165.9	15.3%
CC(C)C(C)NC(=O)COC(=O)C1CCN(S(=O)(=O)c2ccc3c(c2)OCCO3)CC1 (stereo not drawn)	0.7%	.	9.1%	.	-12.3	24.2%
O=C(CCS(=O)(=O)c1nc(-c2cccs2)cc(C(F)(F)F)n1)Nc1cccc(O)c1	.	.	.	.	-99.4*	.
Cc1ccnc(SCC(=O)Nc2sccc2C#N)n1	37.6%	17.4	?	12.2*	39.2	-17.1%
COc1ccc(NC(=O)c2ccc3c(c2)S(=O)(=O)N=C2CCCCCN23)cc1S(N)(=O)=O	.	.	.	.	0.0	2.0%
CCOc1ccc(-n2c(=O)[nH]cc(C(=O)N3CCc4ccccc43)c2=O)cc1	-12.1%	22.7	-12.7%	2.6	-4.4	6.3%
CC1CCN(Cc2nc(Cl)c3c4c(sc3n2)CCC4)CC1	-1.8%	33.3	2.7%	25.0*	23.9	-1.7%
Cc1ccccc1Nc1nnc(SCC2CCCCO2)s1 (stereo not drawn)	77.8%	15.2*	-51.5%	54.6*	35.1	0.8%
CC(/C=N/NC(=O)c1cnccn1)=C\c1ccco1	88.4%	39.1	44.9%	31.8*	60.2	-0.4%
COc1ccccc1/C=N/NC(=O)CSc1cc(C)nc2ccccc12	12.2%	-2.9	?	7.0	-81.5*	-27.9%
COc1ccc(CN2C(=O)C(NC(=O)c3ccc(C)cc3)(C(F)(F)F)N=C2c2ccccc2)cc1 (stereo not drawn)	.	.	.	.	-1.6	.
CCc1ncn(CCc2ccccc2OC)c1C(C)C	.	.	.	.	-17.8	.
CC(C)Oc1ccc(C(=O)Nc2cccc(S(=O)(=O)N3CCCC3)c2)cc1	.	.	.	.	?	2.82µM*
CCCc1c(C)nc(N2CCN(c3ccccc3OC)CC2)[nH]c1=O	3.2%	-12.6	-6.4%	-2.5	53.4	-16.0%
O=C(Nc1ccc(F)cc1F)c1ccccc1NC(=O)C1CC=CCC1C(=O)O (stereo not drawn)	-3.2%	32.6	?	26.5	6.7	7.4%
CN(C)CCN1C(=O)c2ccccc2N(C)c2ccccc21	-17.7%	.	3.01µM*	.	.	.
CN1CCc2c(n(CC(O)CNCc3ccccc3)c3ccccc23)C1=O (stereo not drawn)	-12.6%	-16.2	19.8%	-4.6	-21.6	?
c1ccc(OCc2noc(CN3CC[C@@H]4CCCC[C@H]4C3)n2)cc1	17.7%	-4.1	13.1µM*	-2.6	0.0	-1.8%
Cc1c(C(=O)Nc2ccc(F)cc2)oc2ccc(S(=O)(=O)N3CCC4(CC3)OCCO4)cc12	9.28µM*	23.9	?	-0.7	-63.3*	4.47µM*
CN1CCN(C2=Nc3ccccc3Sc3ccc(Cl)cc32)CC1	?	.	-27.8%	.	.	.
